The text below walks through data of PubChem BioAssay (Tox21).

A short description of experiment [1]: qHTS assay for small molecule agonists of the p53 signaling pathway (AID 651631; calls by dose curve; further: nearly all actives have a fitted effect of over 15% in size; further: potency means the concentration at half of the fitted maximal effect). In a few lines:
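Read-out is beta-lactamase FRET fluorescence measured 2 h after substrate addition at room temperature, in HCT-116 cells with a p53 response element-driven reporter exposed to compounds for 16 h at 37 °C.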

Experiment [2] can be described thus: qHTS assay for small molecules that induce genotoxicity in human embryonic kidney cells expressing luciferase-tagged ATAD5 (AID 651632). Further: nearly all actives have a fitted effect of over 15% in size. In outline:
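Luminescence read-out: after 16 hr compound exposure at 37C, ATAD5-luciferase HEK293T cells received Amplite, 30 min RT, then CCD imaging. A rise in signal marks genotoxic stress.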

Experiment [3] is described as follows: qHTS assay for small molecule agonists of the p53 signaling pathway - cell viability (AID 651633; calls by dose curve;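 further: p53RE-bla HCT reporter cells with a stable beta-lactamase p53 reporter; series mostly up to about 83 µM; nearly all actives have a fitted effect of over 30% in size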). In outline:
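p53RE-bla cells were treated with compound for 16 hours at 37 C. Cytotoxicity was then measured as CellTiter-Glo luminescence after 30 min at room temperature.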
A general note: qHTS replaces the single test concentration by a dilution series.

Experiment [4] is described as follows: qHTS assay for small molecule disruptors of the mitochondrial membrane potential - cell viability (AID 720634; calls by dose curve; further: nearly all actives have a fitted effect of over 20% in size; further: potency means the concentration at half of the fitted maximal effect). In a few lines:
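Luminescence from CellTiter-Glo (ATP content) gave viability in HepG2 cells, read in the same wells as the MMP dye assay after 1 hr compound exposure at 37 C.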

A short description of experiment [5]: qHTS assay for small molecule disruptors of the mitochondrial membrane potential (AID 720635). Further: potency means the concentration at half of the fitted maximal effect. In a few lines:
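HepG2 cells exposed to compound 1 hr at 37C, then Mito-MPS dye 30 min. Ratio read of aggregate (540/590 nm) versus monomer (490/535 nm) fluorescence.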

Experiment [6] can be described thus: qHTS assay to test for compound auto fluorescence at 590 nm (red) in HepG2 cells (AID 720674). In a few lines:
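Fluorescence at 590 nm emission following 540 nm excitation was recorded from HepG2 wells one hour after compound transfer, with DMSO-only wells as vehicle and Rose Bengal sodium equivalency as the scale.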

Experiment [7] can be described thus: qHTS assay to test for compound auto fluorescence at 535 nm (green) in HepG2 cells (AID 720675).
Experiment [8] can be described thus: qHTS assay to test for compound auto fluorescence at 460 nm (blue) in HEK293 cells (AID 720678). In outline:
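Cells were seeded and left to adhere for 4-5 hr at 37C. Compounds were then pin-transferred. After an overnight incubation at 37C under 5% CO2, intrinsic fluorescence at 405/460 nm was measured and referenced to triamterene.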

Experiment [9] is described as follows: qHTS assay for small molecules that induce genotoxicity in human embryonic kidney cells expressing luciferase-tagged ATAD5 - cell viability (AID 651634; calls by dose curve; further: nearly all actives have a fitted effect of over 25% in size). In outline: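 HEK293T ATAD5-luc cells, 2,000/well; compound 15.5 hr, 37C/5% CO2; CellTiter-Fluor 30 min, 37C; fluorescence read.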
Experiment [10] can be described thus: qHTS assay to test for compound auto fluorescence at 590 nm (red) in HEK293 cells (AID 720679). In a few lines:
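Each well held 2,000 HEK293 cells in medium containing 10% dialyzed FBS. Following 4-5 hr attachment at 37C, 23 nL test compound or DMSO was added; plates sat overnight, and red fluorescence (540/590nm) was recorded.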

“And” between values parts separate entries of the source, which are not always exact repeats. Equal entries are not always repeated. Values without a mark were called inactive. Results filed as inconclusive are left out. The source made the active and inactive calls. Unless noted, the call rests on the fitted dose curve; in most records, active means well fitted curve in the direction sought with a large enough effect in the repeat runs; inconclusive means weak or mixed curves; inactive means no such curve, though single readings can be large; an effect the other way counts as inactive or inconclusive.
On the % scale 0 is the no-effect control and ±100 the full control effect.

For the compound `C[C@H]1CCC[C@H](O)CCCCCc2cc(O)cc(O)c2C(=O)O1`, the Potency result in experiment [1], in experiment [2] and in experiment [3] was “inactive” each time. The Potency in [4] is 26.6 µM (active); in experiment [5], 9.44 µM (active) and 6.91 µM (active). The compound was classed as inactive in experiment [6], in experiment [7] and in [8].
As to `CN1CCN(C(=O)O[C@H]2c3nccnc3C(=O)N2c2ccc(Cl)cn2)CC1`, the Potency entry in [1], in experiment [2], in experiment [3], in experiment [9] and in [4] was “inactive” throughout. For the same compound, the compound was called inactive in [6], in experiment [7], in experiment [8] and in experiment [10].
`CC(C1CC1)C(O)(Cn1cncn1)c1ccc(Cl)cc1` (stereo not drawn): the Potency entry in experiment [1], in experiment [2], in [3], in [9] and in experiment [4] was “inactive” each time. In addition, the outcome in experiment [6], in experiment [7] and in experiment [10] was inactive.
In the case of `CCOP(=S)(OCC)Oc1cc(-c2ccccc2)on1`, the Potency result in experiment [1], in [2], in experiment [3] and in experiment [9] was “inactive” throughout. The compound was called inactive in [6], in experiment [7], in experiment [8] and in experiment [10].
As for `C=C(C)[C@@H]1CC=C(C=O)CC1`, the Potency entry in experiment [1], in experiment [2], in [3], in [9] and in experiment [4] was “inactive” in each case. In addition, the outcome in experiment [6], in [7], in [8] and in experiment [10] was inactive.
Consider `CNNC`, for which the Potency result in experiment [1], in experiment [2], in experiment [3], in experiment [9] and in [4] was “inactive” each time. The outcome in experiment [7], in experiment [8] and in experiment [10] was inactive.
On to `Cc1cccc(C#N)c1`, for which the Potency entry in experiment [1], in [2], in experiment [3], in experiment [9] and in experiment [4] was “inactive” in each case. In addition, the compound was called inactive in experiment [6], in experiment [7], in experiment [8] and in [10].
With `C[C@]1(O)CC[C@H]2[C@@H]3CCC4=CC(=O)CC[C@]4(C)[C@@]3(F)[C@@H](O)C[C@@]21C`, the Potency entry in [1], in experiment [2], in experiment [3], in [4] and in experiment [5] was “inactive” in each case. In addition, the result in experiment [6], in [7], in [8] and in experiment [10] was inactive.
Regarding `COc1ccc2c(c1OC)CN1CCc3cc4c(cc3C1C2)OCO4` (stereo not drawn), the Potency entry in [1], in [2], in experiment [3], in experiment [9] and in [4] was “inactive” in each case. For the same compound, the fluorescence, relative to Rose Bengal in experiment [6] is 0.552% [at 18.6 µM]. In experiment [8], the fluorescence, % of triamterene was -0.105% [at 18.6 µM].
In the case of `CN(N=O)C(N)=O`, the Potency entry in [1], in experiment [2], in experiment [3], in experiment [9] and in experiment [4] was “inactive” each time. The call in [7], in experiment [8] and in experiment [10] was inactive.
Regarding `CCOP(=S)(Oc1cnc(C(C)(C)C)nc1)OC(C)C` (stereo not drawn), the Potency result in [1], in experiment [2], in experiment [3], in experiment [9] and in [4] was “inactive” each time. The result in [6], in [8] and in experiment [10] was inactive.
Take `CCS(=O)(=O)CCSP(=O)(OC)OC`: the Potency entry in experiment [1], in experiment [2], in [3], in experiment [9] and in [4] was “inactive” each time. Further, the result in [6], in [7], in experiment [8] and in experiment [10] was inactive.
For `COc1cccc(C(=O)NN(C(=O)c2cc(C)cc(C)c2)C(C)(C)C)c1C`, the Potency result in experiment [1], in [2], in experiment [3] and in experiment [9] was “inactive” each time. Also, the compound was classed as inactive in experiment [7], in experiment [8] and in experiment [10].
With `O=C1c2ccccc2C(=O)c2ccccc21`, the Potency result in [1], in [2], in [3], in experiment [9] and in experiment [4] was “inactive” in each case. Also, the call in experiment [6], in experiment [8] and in experiment [10] was inactive.
For the compound `CCOC(=O)N(C)C(=O)CSP(=S)(OCC)OCC`, the Potency result in [1], in [2], in [3], in experiment [9] and in experiment [4] was “inactive” throughout. The outcome in [7] and in experiment [10] was inactive.
For `CNC(=O)O/N=C(\C)SC`, the Potency result in experiment [1], in [2], in experiment [3], in experiment [9] and in experiment [4] was “inactive” throughout. Also, the outcome in experiment [6], in experiment [7], in [8] and in experiment [10] was inactive.
Turning to `O=CNC(N1CCN(C(NC=O)C(Cl)(Cl)Cl)CC1)C(Cl)(Cl)Cl` (stereo not drawn), the Potency result in [1], in experiment [2], in experiment [9] and in [4] was “inactive” in each case. In addition, the compound was classed as inactive in experiment [7] and in experiment [10].
On to `COc1cccc2c1cc([N+](=O)[O-])c1c(C(=O)O)cc3c(c12)OCO3`, for which the Potency in experiment [1] is 2.43 µM (active); in experiment [5] it was 48.6 µM (active). Further, the Potency entry in experiment [2], in experiment [3] and in experiment [4] was “inactive” throughout. Further, the compound was called inactive in [6], in experiment [7] and in experiment [10].
For the compound `CC1=C(C(=O)Nc2ccccc2)S(=O)(=O)CCO1`, in experiment [1], the Potency is 19.3 µM (active). The Potency result in [2], in experiment [3] and in [4] was “inactive” each time. Also, the compound was classed as inactive in experiment [6], in [7], in experiment [8] and in experiment [10].
As to `CCN(CC)c1nc(C)cc(OP(=S)(OC)OC)n1`, the Potency entry in experiment [1] and in experiment [2] was “inactive” throughout. The outcome in experiment [6], in experiment [7] and in experiment [10] was inactive.
`CCNc1nc(NC(C)C)nc(OC)n1`: the Potency result in [1], in experiment [2], in experiment [9] and in experiment [4] was “inactive” each time. The outcome in experiment [6], in [8] and in experiment [10] was inactive.
For `CCCCOC(=O)[C@@H](C)Oc1ccc(Oc2ccc(C#N)cc2F)cc1`, the Potency entry in experiment [1], in [2] and in [9] was “inactive” in each case. The result in experiment [6], in experiment [7], in [8] and in [10] was inactive.
On to `CC(C=O)Cc1ccc2c(c1)OCO2` (stereo not drawn), for which the Potency result in experiment [1], in experiment [2], in experiment [3] and in [4] was “inactive” each time. In addition, the outcome in [8] and in experiment [10] was inactive.
Consider `Cc1ncc(CNC(=O)N(CCCl)N=O)c(N)n1`, for which the Potency entry in [1], in experiment [3], in experiment [9], in experiment [4] and in experiment [5] was “inactive” throughout. The compound was classed as inactive in experiment [6], in [7] and in experiment [8].
As to `[Cl][Sn]([Cl])([Cl])[Cl]`, the Potency entry in experiment [1], in experiment [2], in experiment [3], in experiment [4] and in experiment [5] was “inactive” throughout. The compound was called inactive in experiment [6], in experiment [7] and in experiment [10].
`CC1(C)CON(Cc2ccccc2Cl)C1=O`: the Potency result in experiment [1], in [2], in [3], in [4] and in experiment [5] was “inactive” throughout. The result in experiment [7], in experiment [8] and in [10] was inactive.
Regarding `NC1=NC(=O)C(c2ccccc2)O1` (stereo not drawn), the Potency entry in experiment [1], in experiment [2], in experiment [4] and in experiment [5] was “inactive” in each case. The result in experiment [6], in experiment [7], in experiment [8] and in experiment [10] was inactive.
For `CC(=O)CCc1ccc2c(c1)OCO2`, the Potency result in experiment [1], in experiment [2], in experiment [9], in experiment [4] and in experiment [5] was “inactive” in each case. Further, the outcome in experiment [6] and in [7] was inactive.
As for `CC(=O)Nc1cc([As](=O)(O)O)ccc1O`, the Potency result in experiment [1], in experiment [2], in [4] and in [5] was “inactive” throughout. The call in experiment [6], in experiment [7], in [8] and in [10] was inactive.
Turning to `O=C(Oc1ccc(Br)cc1)N1CCN2CCC1CC2`, the Potency entry in experiment [1], in [2], in experiment [3] and in experiment [4] was “inactive” in each case. In addition, the compound was classed as inactive in experiment [6], in experiment [7], in experiment [8] and in experiment [10].
